Assay results published in PubChem BioAssay.

Each compound was assayed against Torsin-1A (Homo sapiens) (UniProt O14656) (assay: small-molecule binders of mutant TOR1A in lysate, primary screen, cell lysate, small-molecule microarray, COS7 lysate, 635/667 nm fluorescence (AID 1150;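 also: score pools 667 nm emission and signal to noise measuring lysate protein binding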)). Settings: COS7 hTOR1A mutant lysate, 635 nm fluorescence, higher = more signal.
Sequence of Torsin-1A (Homo sapiens) (O14656 whole entry, looked up): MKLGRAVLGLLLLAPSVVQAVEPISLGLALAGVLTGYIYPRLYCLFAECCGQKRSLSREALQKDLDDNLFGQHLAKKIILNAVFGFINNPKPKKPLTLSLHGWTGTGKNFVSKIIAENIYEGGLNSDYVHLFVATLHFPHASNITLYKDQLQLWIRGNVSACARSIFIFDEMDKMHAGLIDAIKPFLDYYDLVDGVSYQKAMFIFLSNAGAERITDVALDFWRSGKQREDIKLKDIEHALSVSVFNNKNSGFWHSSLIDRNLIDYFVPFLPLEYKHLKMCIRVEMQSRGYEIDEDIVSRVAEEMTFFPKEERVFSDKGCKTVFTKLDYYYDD

Structure (SMILES) | composite z-score
CC(C)[Si](C#C[Si](C(C)C)(C(C)C)C(C)C)(O[C@H](C)c1cn(Cc2cccc(Cl)c2)nn1)C(C)C | 0.262
CC(C)(C)OC(=O)CC[C@]1(C(=O)N2CCCCC2)N=C(c2ccc(OCCCO)cc2)O[C@H]1c1ccccc1CN=[N+]=[N-] | 1.17
CCOC(=O)C[C@H]1[C@H](OC(=O)Cc2ccc3c(c2)OCO3)[C@@H](NC(=O)c2ccccc2)c2cc(OCCCO)ccc2N1C(=O)c1ccc2ccccc2n1 | 1.19
CC(C)CCC[C@@H](C)[C@H]1CC[C@@]2(C)C3=C(CC[C@]12C)[C@@]1(C)CC[C@H](OC(=O)c2ccc(N)cc2)C(C)(C)C1CC3 (stereo not given in full) | 0.273
C=CCC(OC(C)=O)[C@@H]1[C@@H](N(Cc2cccc3ccccc23)C(=O)c2ccc(C)cc2)c2cc(OCCCO)ccc2N1C(=O)c1ccc2ccccc2c1 (stereo not given in full) | 0.792
COC(=O)C(CC#Cc1ccc2c(c1)[C@]1(C(=O)N2)[C@H](c2ccccc2OCCO)N2[C@H](c3ccccc3)[C@H](c3ccccc3)OC(=O)[C@H]2[C@@H]1C(=O)Nc1nc2ccccc2s1)C(=O)OC | 0.24
C=CCOC(=O)[C@@H]1[C@H]2C(=O)O[C@H](c3ccccc3)[C@H](c3ccccc3)N2[C@H](c2ccc(OCCOC(=O)[C@@H]3C[C@@H]4C(=O)N5CCC[C@H]5C(=O)N4[C@@H]3c3cccc(OCCO)c3)cc2)[C@@]12C(=O)Nc1ccc(I)cc12 | 0.623
COc1ccc(C(=O)Nc2ccc(CN3C(=O)[C@]4(O[C@H](CCn5cc([C@H](O)c6ccccc6)nn5)[C@@H]([Si](C)(C)c5ccc(OC)cc5)[C@@H]4C)c4ccccc43)cc2)cc1 | 0.223
CN(C)C(=O)[C@@]1(CCC(=O)OC(C)(C)C)N=C(c2ccc(OCCCO)cc2)O[C@H]1c1ccccc1N=[N+]=[N-] | 2.25
COCCOC(=O)N1C(=O)[C@@]2(c3cc(C#CCCO)ccc31)[C@H](C(=O)NC[C@H](O)c1ccccc1)[C@H]1C(=O)O[C@H](c3ccccc3)[C@H](c3ccccc3)N1[C@@H]2c1ccccc1OCCO | 0.597
COc1ccc([Si](C)(C)[C@H]2[C@H](CCO)O[C@@]3(C(=O)N(Cc4cccc(N5CCOC5=O)c4)c4ccccc43)[C@@H]2C)cc1 | -0.217
CN(C)CCCC[C@@H]1NC(=O)[C@H]2C[C@@H](C(=O)NCCCCCCNC(=O)CS)[C@@H](c3ccc(O)cc3)N2C1=O | 0.753
CC(C)=CCCC(C)=CC(O)C1C=CC2C(=O)N(c3ccccc3)C(=O)C2N1Nc1ccc([N+](=O)[O-])cc1 (stereo not given) | 1.12
COC(=O)[C@@]1(Cc2ccc(OC)cc2)[C@H]2c3cc(C(=O)N(C)C)n(Cc4cc(F)c(F)c(F)c4)c3C[C@H]2CN1C(=O)c1ccccc1 | 0.712
COCCOC(=O)N1C(=O)[C@@]2(c3cc(C#CCC(C(=O)OC)C(=O)OC)ccc31)[C@H](C(=O)N1CCCCCCC1)[C@H]1C(=O)O[C@H](c3ccccc3)[C@H](c3ccccc3)N1[C@@H]2c1ccc(O)cc1 | 1.41
[N-]=[N+]=Nc1ccccc1[C@H]1OC(c2ccc(OCCCO)cc2)=N[C@@]1(Cc1ccccc1)C(=O)NCc1ccccc1 | 0.383
COC(=O)C(CC#Cc1ccc2c(c1)[C@]1(C(=O)N2)[C@H](c2ccc(O)cc2)N2[C@H](c3ccccc3)[C@H](c3ccccc3)OC(=O)[C@H]2[C@@H]1C(N)=O)C(=O)OC | -0.491
C=CCNC(=O)[C@H]1[C@@H]2C(=O)O[C@@H](c3ccccc3)[C@@H](c3ccccc3)N2[C@@H](c2ccc(OCCO)cc2)[C@]12C(=O)N(C(=O)OCCOC)c1ccc(C#CC3=CCCCC3)cc12 | 0.868

Structure (SMILES) | composite z-score
COC(=O)[C@@]1(Cc2ccccc2)[C@H]2c3cc(C(=O)N(C)C)n(Cc4ccccn4)c3C[C@H]2CN1C(=O)c1ccccc1 | 0.239
O=C(Nc1cc(Br)ccc1C(=O)NCc1cccc(O)c1)c1ccccc1 | 0.533
NCCCCCCNC(=O)[C@H]1C[C@H]2C(=O)N3CCC[C@H]3C(=O)N2[C@H]1c1ccc(O)cc1 | 0.553
C#CCNS(=O)(=O)N(C)C | 0.0442
CCCC=C(CCC)[C@@H](NS(=O)(=O)CC)c1ccccc1 | 0.0756
CN(C)CCCCCCNC(=O)[C@@H]1C[C@@H]2C(=O)NCC(=O)N2[C@@H]1c1ccc(O)cc1 | 1.32
NC(=O)NCC#Cc1ccc2c(c1)[C@]1(C(=O)N2)[C@H](c2ccc(O)cc2)N2[C@H](c3ccccc3)[C@H](c3ccccc3)OC(=O)[C@H]2[C@@H]1C(N)=O | -1.74
COCCCNC(=O)[C@@]1(C)c2ccccc2C(=O)N(c2ccc(C)cn2)[C@H]1c1ccc(CO)cc1 | -1.17
COCCCNC(=O)[C@]1(Cc2ccccc2)N=C(c2ccc(OCCCO)cc2)O[C@@H]1c1ccccc1N=[N+]=[N-] | 1.04
CCCC=C(CCC)[C@@H](NC(=O)Cc1ccccc1)c1ccc(C(=O)OC)cc1 | -0.414
COc1ccc([Si](C)(C)[C@@H]2[C@@H](CCO)O[C@]3(C(=O)N(Cc4ccccc4)c4ccc(N5CCCCC5=O)cc43)[C@H]2C)cc1 | 0.198
COc1ccc(CCNC(=O)[C@@H]2c3ccccc3C(=O)N(Cc3ccccc3)[C@H]2c2ccc(CO)cc2)cc1 | 0.954
O=C(CS)NCCCCCNC(=O)[C@@H]1C[C@@H]2C(=O)N3CCC[C@H]3C(=O)N2[C@@H]1c1ccc(O)cc1 | 1.24
COC(=O)[C@]1(Cc2ccccc2CN=[N+]=[N-])N=C(c2ccc(OCCCO)cc2)O[C@@H]1c1ccccc1 | -1.33
COc1ccc([Si](C)(C)[C@@H]2[C@@H](CC(=O)N(CCO)Cc3ccccc3)O[C@]3(C(=O)N(Cc4ccc(N5CCOC5=O)cc4)c4ccccc43)[C@H]2C)cc1 | 0.0783
[N-]=[N+]=NCc1ccccc1C[C@]1(C(=O)NCCN2CCOCC2)N=C(c2ccc(OCCCO)cc2)O[C@H]1c1ccccc1 | 0.531
COC(=O)[C@H]1N=C(c2ccc(OCCCO)cc2)O[C@H]1c1ccccc1CN=[N+]=[N-] | -0.8
